High-throughput results from PubChem BioAssay.
Sampled rows, rich in hits. Any-hit rate of the full collection: about 3.4%.
GPR151 activ: activates the human receptor GPR151; PathHunter beta-arrestin GPR151 cells, luminescence; 650,000 compounds, 1% hits; activation, % at 11.2 µM; in the data active = activation above about 4.9%;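 note: 0% = median of compound wells and 100% = cells with positive control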
FBW7 activator: human FBW7 E3 ligase activation, primary screen; normalized activity (activation), % at 26.1 µM; Q969H0; 650,000 compounds, 0.13% hits; AlphaScreen FBW7–phospho-cyclin E peptide binding, activator screen; in the data active = normalized activity above about 1.9%;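 note: purified mutant Fbw7 with reduced substrate affinity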
TEAD-YAP inh: TEAD-YAP interaction inhibition; HEK-TIYL cells, TEAD-Gal4/YAP UAS-luciferase luminescence; AID 1259422; inhibition, % at 9.12 µM; 640,000 compounds, 1.4% hits; in the data active = inhibition above about 32%;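 note: 0% = median of test compound wells and 100% = reference inhibitor wells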
MITF primary: inhibitors of human MITF | O75030 | inhibition, % at 2.6 µM | AID 1259374 | AlphaScreen MITF homodimerization, bead proximity signal | 650,000 compounds, 0.91% hits; in the data active = inhibition above about 50%;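 note: 0% = vehicle wells with protein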
Target sequence (O75030 whole entry, looked up): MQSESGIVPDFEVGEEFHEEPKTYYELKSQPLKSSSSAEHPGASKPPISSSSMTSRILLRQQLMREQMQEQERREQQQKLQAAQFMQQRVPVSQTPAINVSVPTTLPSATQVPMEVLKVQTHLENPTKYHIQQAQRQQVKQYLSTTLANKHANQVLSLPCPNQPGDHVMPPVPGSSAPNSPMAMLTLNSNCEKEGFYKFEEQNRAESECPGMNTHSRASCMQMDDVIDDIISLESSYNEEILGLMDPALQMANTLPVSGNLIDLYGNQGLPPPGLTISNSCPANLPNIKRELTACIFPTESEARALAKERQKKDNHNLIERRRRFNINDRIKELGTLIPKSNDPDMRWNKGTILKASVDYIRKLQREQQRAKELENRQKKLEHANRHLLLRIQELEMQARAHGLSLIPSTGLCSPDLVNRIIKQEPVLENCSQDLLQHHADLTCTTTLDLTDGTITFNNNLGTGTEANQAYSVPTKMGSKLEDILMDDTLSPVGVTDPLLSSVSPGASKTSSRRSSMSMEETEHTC
MITF inh conf: confirmation of human MITF inhibitors. shares compounds with MITF primary. AlphaScreen MITF homodimerization, biotin/His-MITF beads. inhibition, % at 2.6 µM. 4,700 compounds, 16% hits;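 active = inhibition above a cutoff derived from the DMSO control wells, cut at about 28% in these data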;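 note: 0% = MITF dimer wells with DMSO only; inhibitors lower the bead chemiluminescence by keeping MITF from dimerizing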
AlphaScreen intf2: AlphaScreen optical interference, counter-screen; shares compounds with MITF primary; inhibition, % at 2.6 µM; LysRS AlphaScreen counterscreen, signal interference, triplicate; 4,700 compounds, 7.6% hits;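 active = inhibition above a cutoff derived from the DMSO control wells, cut at about 30% in these data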
The depositor's hits bear a star; . = no result given.

SMILES	GPR151 activ	FBW7 activator	TEAD-YAP inh	MITF primary	MITF inh conf	AlphaScreen intf2
CCOc1cccc(OCCN2CCNCC2)c1	-1	0	-2	75*	9	-13
O=C1CC(N2CCN(S(=O)(=O)c3ccccc3F)CC2)C(=O)N1c1ccccc1F (stereo unspecified)	-1	0	1	79*	-14	4
Cc1ccc(OCCCN2CCCCC2)c([N+](=O)[O-])c1	-1	0	-28	87*	-5	10
COc1cccc(C(=O)N2CCN(Cc3cccc(Cl)c3)CC2)c1	0	0	13	52*	50*	18
C/C(=N\NC(=O)COc1c(C)cccc1C)c1cc(O)ccc1O	1	0	20	3	.	.
CN(Cc1ccccc1)C1CCN(Cc2ccccc2[N+](=O)[O-])CC1	0	0	4	59*	-3	4
OCCOCCN1CCN(Cc2ccc(F)c(Br)c2)CC1	1	0	4	81*	-12	0
CN(C)c1ccc(NC(=S)Nc2ccccc2)cc1	-2	-1	-11	-2	.	.
CCOc1ccccc1CN1CCN(S(=O)(=O)c2ccc(Cl)cc2)CC1	-1	0	-7	61*	9	11
Cc1cccc(CC(C#N)SC#N)c1 (stereo unspecified)	0	0	10	3	.	.
COC(=O)COc1cccc2c(=O)n(CC(=O)Nc3ccc4c(c3)OCCO4)ccc12	0	0	2	6	.	.
CCOC(=O)N1CCN(C(=O)C2CCN(Cc3cccc4ccccc34)CC2)CC1	0	0	-4	51*	11	18
Cc1ccc2nc(-c3cc(Cl)c(N)c(Cl)c3)sc2c1	-1	0	-47	3	.	.
CC1=NN(c2ccc(Cl)cc2)C(=O)/C1=C/c1ccc2c(c1)OCO2	0	0	0	7	.	.
O=S(=O)(Cc1ccccc1)N1CCN(c2ccc(F)cc2)CC1	0	1	5	-10	.	.
Cc1cc(Br)ccc1OCCOCCN1CCN(C)CC1	1	0	-7	57*	-1	2
FC(F)(F)c1cccc(CNc2cc(-c3csc4ccccc34)ncn2)c1	3	0	-3	62*	-3	0
O=[N+]([O-])c1ccc(S(=O)(=O)N2CCN(S(=O)(=O)N3CCOCC3)CC2)cc1	3	0	12	-3	.	.
c1ccc(Oc2cccc(OCCN3CCNCC3)c2)cc1	0	0	-12	71*	13	-6
CCOC(=O)N1CCc2c(sc(NC(=O)Cc3ccccc3)c2C(N)=O)C1	-1	0	-3	17	.	.
CC(O)(C#Cc1ccccc1)c1ccccc1 (stereo unspecified)	0	0	-2	-9	.	.
CCCCn1c(SC(CC)C(=O)Nc2ccc3c(c2)OCO3)nc2ccsc2c1=O (stereo unspecified)	-1	0	2	69*	0	0
O=C(c1cccc(Cl)c1)N1CCN(Cc2cccc(F)c2)CC1	0	0	3	67*	-4	6
O=C(NCCN1CCN(Cc2ccc(Br)cc2)CC1)C(=O)Nc1ccc(Cl)cc1	0	0	4	0	.	.
COc1ccccc1N1C(=O)c2cccc3c(N(C)CCO)ccc(c23)C1=O	-1	0	2	74*	-1	1
SMILES	GPR151 activ	FBW7 activator	TEAD-YAP inh	MITF primary	MITF inh conf	AlphaScreen intf2
COc1ccc(OC)c(CN2CCN(S(=O)(=O)c3ccc(F)cc3)CC2)c1	-1	1	5	58*	12	18
Clc1ccccc1CN1CCN(CC2CC=CCC2)CC1 (stereo unspecified)	-1	0	0	60*	6	-5
N#CC(C#N)=C1C=CC=CN1/C(=C\c1ccccc1)C(=O)c1ccccc1	1	1	-5	12	.	.
CC(C)(C)NCC(=O)Nc1c2c(nc3c1CCC3)CCCC2	0	0	5	75*	3	-3
NC(=O)CSc1nc2ccccc2n1CC(=O)N1CCOCC1	2	0	-6	62*	13	14
Cc1nnc2sc(SCc3ccc([N+](=O)[O-])cc3)nn2c1=O	0	0	1	-5	.	.
O=C(NC1CCCCCC1)c1cccc(I)c1	0	0	-46	3	.	.
CS(=O)(=O)NCc1nnc(SCc2ccc(F)cc2)n1-c1ccc(F)cc1	0	0	11	7	.	.
O=S(=O)(c1ccc(F)cc1)N1CCN(Cc2ccncc2)CC1	-1	0	0	73*	13	19
CCCn1nnnc1SCC(=O)c1cccc(OC)c1	0	0	-12	0	.	.
COc1ccc(C(=O)Nc2ccc3c4c(cccc24)CC3)cc1	1	0	-47	11	.	.
CCN1C(=O)c2cccc3c(NC(=O)c4ccc(Cl)cc4)ccc1c23	-1	0	-3	-12	.	.
COc1ccc(-c2c[n+]3c(n2-c2c(C)n(C)n(-c4ccccc4)c2=O)CCCCC3)cc1	0	0	4	-1	.	.
COc1cc(-c2ccc(NCC(C)(C)C)nc2)cc(OC)c1OC	0	0	-27	8	.	.
Cc1c(C(=O)OCC(=O)c2ccc(Cl)cc2)cccc1[N+](=O)[O-]	0	0	-8	13	.	.
COc1ccc(OC)c(NC2CCCCC2OC)c1 (stereo unspecified)	0	0	21	82*	16	24
CCN(CC)CCCOc1c(OC)cccc1OC	1	0	9	75*	14	-12
N#Cc1cc([N+](=O)[O-])ccc1NC(=O)COC(=O)C1CC1	1	0	3	9	.	.
CCN1CCN(C2CCN(Cc3cc(OC)ccc3OC)CC2)CC1	0	0	10	61*	-5	-6
Fc1ccc(N2CCN(Cc3ccccn3)CC2)cc1	1	0	0	63*	14	42*
CC(C)n1c(C2CC(=O)N(c3ccccc3F)C2)nc2ccccc21 (stereo unspecified)	2	0	7	-7	.	.
CN(C)CCNCC(=O)Nc1ccc(CN2CCCCC2)cc1	0	0	3	94*	9	16
CCN1CCN(CCOc2ccc3ccccc3c2Br)CC1	1	0	-2	60*	14	13
COc1ccc(CN2CCN(Cc3cccc(Cl)c3)CC2)cc1OC	3	0	9	82*	9	18
COCCN(C(=O)CCc1nnc(Cc2cc(OC)ccc2OC)o1)C(C)C	3	0	-22	2	.	.
CC(C(=O)N1CCCCC1)N(C)CC(=O)Nc1cccc(F)c1 (stereo unspecified)	1	1	8	64*	12	7
NCCCNc1c2c(nc3cc(-c4ccc(Cl)cc4)nn13)CCC2	1	0	2	54*	13	19
COc1ccc(C(=O)N2CCN(Cc3cccc(Br)c3)CC2)cc1	0	0	-2	51*	6	14
COC(=O)c1ccc2nc(C)cc(Nc3ccc(OC)cc3)c2c1	0	0	-6	5	.	.
CC(=O)c1ccccc1OCCCCN1CCN(C)CC1	2	0	2	82*	-5	-7
